The values below come from article PMC7862700, “An all-to-all approach to the identification of sequence-specific readers for epigenetic DNA modifications on cytosine”.

What all share (assay): DAPPL (digital affinity profiling via proximity ligation, sequencing); 10 mM Tris-HCl pH 7.5, 50 mM NaCl, 1 mM DTT, 4% glycerol, room temperature, 30 min; GST-TFs on glutathione beads, 16-mer random dsDNA library, 0.1% formaldehyde crosslink after washing; high values mean tight binding
For one assay, the target named is T1, FEV (Homo sapiens, UniProt Q99581 1-238).
T1 sequence: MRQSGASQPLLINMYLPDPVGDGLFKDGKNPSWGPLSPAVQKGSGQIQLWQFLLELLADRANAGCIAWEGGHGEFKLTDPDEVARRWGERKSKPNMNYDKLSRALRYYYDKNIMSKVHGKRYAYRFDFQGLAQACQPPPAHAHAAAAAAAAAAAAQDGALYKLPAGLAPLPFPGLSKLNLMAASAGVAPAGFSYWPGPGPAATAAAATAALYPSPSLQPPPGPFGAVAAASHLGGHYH
Conditions: protein: recombinant; tags: N-terminal GST; dsDNA, one strand shown. The method, boiled down:
(§1)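 After expression in yeast as GST fusions, human transcription factors were bound to glutathione beads, DNA-barcoded and mixed with a tag-only sample. The pools were incubated with 200 nmole of a 16-mer random double-stranded DNA library in Tris/NaCl/DTT/glycerol buffer (30 min, room temperature), washed and crosslinked with 0.1% formaldehyde. Proximity ligation with BsaI/T4 ligase ran for 1 h at 37 °C, before PCR amplification and sequencing on an Illumina NextSeq500. Binding signal is a hexamer's read frequency for a factor divided by its frequency for the tag-only sample.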

Another assay has as its target ETV5 (Homo sapiens, UniProt P41161 1-510). Conditions: protein: recombinant; tags: N-terminal GST; dsDNA, one strand shown. The method, boiled down:
as §1

The target in another assay is HSF1 (Homo sapiens, UniProt Q00613 1-529). The conditions noted are these: protein: recombinant; tags: N-terminal GST; chain copies: 3; dsDNA, one strand shown. The method, boiled down: as §1
Chain of HSF1 (Q00613 whole entry): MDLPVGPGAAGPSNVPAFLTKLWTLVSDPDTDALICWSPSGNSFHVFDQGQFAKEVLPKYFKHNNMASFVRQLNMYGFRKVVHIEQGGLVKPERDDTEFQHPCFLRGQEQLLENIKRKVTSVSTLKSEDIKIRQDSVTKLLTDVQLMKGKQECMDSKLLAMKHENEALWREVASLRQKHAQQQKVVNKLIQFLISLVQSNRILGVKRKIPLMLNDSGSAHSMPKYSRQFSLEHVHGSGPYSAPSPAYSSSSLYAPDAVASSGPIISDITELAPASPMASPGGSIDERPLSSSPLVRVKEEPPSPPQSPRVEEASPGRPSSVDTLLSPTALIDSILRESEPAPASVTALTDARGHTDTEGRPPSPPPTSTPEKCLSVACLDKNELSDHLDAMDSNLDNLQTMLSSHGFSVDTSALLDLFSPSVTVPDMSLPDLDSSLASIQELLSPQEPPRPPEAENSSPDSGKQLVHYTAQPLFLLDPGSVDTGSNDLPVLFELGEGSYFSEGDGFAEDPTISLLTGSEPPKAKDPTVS
The next assay addresses T2, SPIC (Homo sapiens, UniProt Q8N5J4 1-248).
T2 sequence: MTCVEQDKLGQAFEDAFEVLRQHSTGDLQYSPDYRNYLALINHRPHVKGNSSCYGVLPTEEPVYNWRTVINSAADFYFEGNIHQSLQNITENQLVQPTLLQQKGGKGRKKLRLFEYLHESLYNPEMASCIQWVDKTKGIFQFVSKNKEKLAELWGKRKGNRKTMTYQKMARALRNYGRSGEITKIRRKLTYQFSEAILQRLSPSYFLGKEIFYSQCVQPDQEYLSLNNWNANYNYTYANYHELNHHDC
The conditions noted are these: protein: recombinant; tags: N-terminal GST; dsDNA, one strand shown. An outline of the steps: as §1

Another assay concerns the target ELF4 (Homo sapiens, UniProt Q99607 1-663). The conditions noted are these: protein: recombinant; tags: N-terminal GST; dsDNA, one strand shown. An outline of the steps: as §1
A further assay addresses T3, ELK4 (Homo sapiens, UniProt P28324-2 1-405).
T3 sequence: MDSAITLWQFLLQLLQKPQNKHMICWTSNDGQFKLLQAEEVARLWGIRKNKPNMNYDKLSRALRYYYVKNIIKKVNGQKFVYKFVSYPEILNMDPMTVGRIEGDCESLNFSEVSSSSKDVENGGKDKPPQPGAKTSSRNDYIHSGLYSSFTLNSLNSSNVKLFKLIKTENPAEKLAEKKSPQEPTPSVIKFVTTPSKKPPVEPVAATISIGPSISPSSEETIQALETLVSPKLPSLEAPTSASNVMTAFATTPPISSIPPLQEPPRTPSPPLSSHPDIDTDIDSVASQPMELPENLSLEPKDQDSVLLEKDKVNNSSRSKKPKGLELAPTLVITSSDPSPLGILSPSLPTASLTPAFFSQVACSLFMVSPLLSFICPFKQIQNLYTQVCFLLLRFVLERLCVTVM
The conditions noted are these: protein: recombinant; tags: N-terminal GST; dsDNA, one strand shown. An outline of the steps:
as §1

The next assay concerns the target T4, ETV2 (Homo sapiens, UniProt O00321 1-342).
T4 sequence: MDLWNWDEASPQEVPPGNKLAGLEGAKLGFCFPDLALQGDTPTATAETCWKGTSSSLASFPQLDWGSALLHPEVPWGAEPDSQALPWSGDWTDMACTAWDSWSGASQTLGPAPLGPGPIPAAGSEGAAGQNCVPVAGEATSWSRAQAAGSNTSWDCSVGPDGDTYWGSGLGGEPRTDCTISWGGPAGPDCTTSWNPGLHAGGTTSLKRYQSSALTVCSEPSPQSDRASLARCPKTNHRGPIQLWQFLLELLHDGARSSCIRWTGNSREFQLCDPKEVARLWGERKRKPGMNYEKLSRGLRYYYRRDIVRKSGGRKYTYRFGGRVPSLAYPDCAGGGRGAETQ
The conditions noted are these: protein: recombinant; tags: N-terminal GST; dsDNA, one strand shown. An outline of the steps: as §1

For another assay, the target named is T5, ELF3 (Homo sapiens, UniProt P78545 1-371).
T5 sequence: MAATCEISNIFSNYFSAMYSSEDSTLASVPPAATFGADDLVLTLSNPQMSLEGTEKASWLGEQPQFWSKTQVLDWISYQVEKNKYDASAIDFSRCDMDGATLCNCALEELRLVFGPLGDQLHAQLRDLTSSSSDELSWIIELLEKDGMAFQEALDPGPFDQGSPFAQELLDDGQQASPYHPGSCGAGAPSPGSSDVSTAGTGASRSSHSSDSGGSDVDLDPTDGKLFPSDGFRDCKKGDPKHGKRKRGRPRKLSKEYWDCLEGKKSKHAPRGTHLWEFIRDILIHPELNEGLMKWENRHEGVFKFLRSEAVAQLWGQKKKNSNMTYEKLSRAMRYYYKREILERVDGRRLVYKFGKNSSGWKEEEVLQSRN
Conditions: protein: recombinant; tags: N-terminal GST; dsDNA, one strand shown. An outline of the steps:
as §1

For a further assay, the target named is CRX (Homo sapiens, UniProt O43186 1-299). The conditions noted are these: protein: recombinant; tags: N-terminal GST; dsDNA, one strand shown. An outline of the steps: as §1
Chain of CRX (O43186 whole entry): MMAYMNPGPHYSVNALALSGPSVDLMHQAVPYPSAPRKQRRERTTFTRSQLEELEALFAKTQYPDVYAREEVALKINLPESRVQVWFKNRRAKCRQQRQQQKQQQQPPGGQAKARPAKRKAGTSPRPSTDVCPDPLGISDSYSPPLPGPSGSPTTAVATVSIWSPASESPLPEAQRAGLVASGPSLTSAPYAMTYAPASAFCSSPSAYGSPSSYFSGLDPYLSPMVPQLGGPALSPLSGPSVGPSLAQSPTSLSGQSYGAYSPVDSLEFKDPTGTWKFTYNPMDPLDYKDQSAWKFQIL
In a further assay the target is ETV1 (Homo sapiens, UniProt P50549 1-477). The conditions noted are these: protein: recombinant; tags: N-terminal GST; dsDNA, one strand shown. An outline of the steps: as §1
Chain of ETV1 (P50549 whole entry): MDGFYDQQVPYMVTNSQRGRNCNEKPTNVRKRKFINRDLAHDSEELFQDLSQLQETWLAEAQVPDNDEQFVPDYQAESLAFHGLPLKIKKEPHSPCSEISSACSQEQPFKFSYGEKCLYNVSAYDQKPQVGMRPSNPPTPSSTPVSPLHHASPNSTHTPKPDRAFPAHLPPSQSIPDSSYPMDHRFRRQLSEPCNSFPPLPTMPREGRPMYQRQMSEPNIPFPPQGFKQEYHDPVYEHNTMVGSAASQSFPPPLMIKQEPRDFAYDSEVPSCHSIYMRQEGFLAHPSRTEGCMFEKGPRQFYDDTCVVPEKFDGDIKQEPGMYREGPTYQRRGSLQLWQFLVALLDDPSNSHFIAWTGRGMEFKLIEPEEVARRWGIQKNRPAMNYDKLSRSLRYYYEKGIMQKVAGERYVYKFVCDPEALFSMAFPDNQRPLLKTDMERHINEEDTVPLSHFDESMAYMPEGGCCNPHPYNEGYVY
The next assay has as its target T6, ERF (Homo sapiens, UniProt P50548 1-548).
T6 sequence: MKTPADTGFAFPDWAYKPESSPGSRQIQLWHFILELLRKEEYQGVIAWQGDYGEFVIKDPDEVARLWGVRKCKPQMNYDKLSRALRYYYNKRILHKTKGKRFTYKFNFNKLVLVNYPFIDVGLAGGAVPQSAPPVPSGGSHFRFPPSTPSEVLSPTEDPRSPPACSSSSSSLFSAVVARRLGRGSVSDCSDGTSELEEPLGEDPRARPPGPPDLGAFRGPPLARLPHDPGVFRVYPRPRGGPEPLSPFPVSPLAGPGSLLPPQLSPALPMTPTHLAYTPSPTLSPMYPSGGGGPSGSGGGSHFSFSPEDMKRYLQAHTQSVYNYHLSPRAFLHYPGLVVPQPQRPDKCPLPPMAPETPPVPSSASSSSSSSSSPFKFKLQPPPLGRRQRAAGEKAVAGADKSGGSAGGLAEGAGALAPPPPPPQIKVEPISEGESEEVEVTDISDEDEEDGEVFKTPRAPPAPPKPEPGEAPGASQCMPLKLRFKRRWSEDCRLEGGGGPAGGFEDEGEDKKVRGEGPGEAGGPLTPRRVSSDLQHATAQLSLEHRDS
The conditions noted are these: protein: recombinant; tags: N-terminal GST; dsDNA, one strand shown. The method, boiled down: as §1

Another assay concerns the target T7, ETV3L (Homo sapiens, UniProt Q6ZN32 1-361).
T7 sequence: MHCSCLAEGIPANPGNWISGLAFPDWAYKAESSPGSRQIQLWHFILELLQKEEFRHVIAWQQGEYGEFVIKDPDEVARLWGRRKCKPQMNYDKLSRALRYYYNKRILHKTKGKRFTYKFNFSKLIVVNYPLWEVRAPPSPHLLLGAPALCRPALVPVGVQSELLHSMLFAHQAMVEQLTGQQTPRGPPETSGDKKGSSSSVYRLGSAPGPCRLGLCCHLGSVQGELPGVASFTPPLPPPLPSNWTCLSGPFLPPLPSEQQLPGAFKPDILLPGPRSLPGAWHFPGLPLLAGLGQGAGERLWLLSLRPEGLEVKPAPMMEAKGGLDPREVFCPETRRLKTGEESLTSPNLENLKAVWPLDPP
Conditions: protein: recombinant; tags: N-terminal GST; dsDNA, one strand shown. An outline of the steps:
as §1

For another assay, the target named is T8, ETS2 (Homo sapiens, UniProt P15036 1-469).
T8 sequence: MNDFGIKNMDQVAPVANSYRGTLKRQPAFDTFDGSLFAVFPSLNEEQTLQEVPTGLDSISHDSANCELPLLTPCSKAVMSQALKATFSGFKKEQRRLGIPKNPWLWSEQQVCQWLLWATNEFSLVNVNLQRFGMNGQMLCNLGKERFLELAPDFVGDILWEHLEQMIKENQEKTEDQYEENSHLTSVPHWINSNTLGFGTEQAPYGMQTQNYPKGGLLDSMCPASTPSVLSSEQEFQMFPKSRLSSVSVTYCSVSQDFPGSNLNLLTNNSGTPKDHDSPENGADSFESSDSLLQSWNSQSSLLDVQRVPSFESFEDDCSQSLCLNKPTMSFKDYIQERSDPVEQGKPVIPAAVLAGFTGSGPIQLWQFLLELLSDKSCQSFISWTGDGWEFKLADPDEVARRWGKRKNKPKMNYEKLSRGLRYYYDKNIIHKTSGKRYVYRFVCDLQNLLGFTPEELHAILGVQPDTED
Conditions: protein: recombinant; tags: N-terminal GST; dsDNA, one strand shown. The method, boiled down: as §1

The target in the next assay is T9, SPDEF (Homo sapiens, UniProt O95238 1-335).
T9 sequence: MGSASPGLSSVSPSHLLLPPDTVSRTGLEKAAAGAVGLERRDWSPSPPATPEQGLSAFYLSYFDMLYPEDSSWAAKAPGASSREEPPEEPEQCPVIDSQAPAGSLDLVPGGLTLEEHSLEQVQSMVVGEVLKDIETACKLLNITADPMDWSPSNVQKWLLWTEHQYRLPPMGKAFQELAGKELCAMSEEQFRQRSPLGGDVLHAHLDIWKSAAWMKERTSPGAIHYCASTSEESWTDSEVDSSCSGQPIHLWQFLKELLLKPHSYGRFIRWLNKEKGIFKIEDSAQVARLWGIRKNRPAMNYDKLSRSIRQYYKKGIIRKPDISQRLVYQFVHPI
Conditions: protein: recombinant; tags: N-terminal GST; dsDNA, one strand shown. The method, boiled down:
as §1

The next assay addresses T10, ETV7 (Homo sapiens, UniProt Q9Y603 1-341).
T10 sequence: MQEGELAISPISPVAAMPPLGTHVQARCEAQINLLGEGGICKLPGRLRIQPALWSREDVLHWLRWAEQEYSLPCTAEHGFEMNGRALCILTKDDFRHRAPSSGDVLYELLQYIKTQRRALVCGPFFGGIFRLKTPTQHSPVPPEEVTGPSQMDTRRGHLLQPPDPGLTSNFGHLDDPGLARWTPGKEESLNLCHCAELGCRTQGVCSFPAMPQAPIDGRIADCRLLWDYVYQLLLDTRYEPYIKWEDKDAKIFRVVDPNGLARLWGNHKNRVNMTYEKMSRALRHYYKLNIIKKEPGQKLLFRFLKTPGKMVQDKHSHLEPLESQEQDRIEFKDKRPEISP
The conditions noted are these: protein: recombinant; tags: N-terminal GST; dsDNA, one strand shown. An outline of the steps:
as §1

In another assay the target is T11, ELF5 (Homo sapiens, UniProt Q9UKW6-2 1-255).
T11 sequence: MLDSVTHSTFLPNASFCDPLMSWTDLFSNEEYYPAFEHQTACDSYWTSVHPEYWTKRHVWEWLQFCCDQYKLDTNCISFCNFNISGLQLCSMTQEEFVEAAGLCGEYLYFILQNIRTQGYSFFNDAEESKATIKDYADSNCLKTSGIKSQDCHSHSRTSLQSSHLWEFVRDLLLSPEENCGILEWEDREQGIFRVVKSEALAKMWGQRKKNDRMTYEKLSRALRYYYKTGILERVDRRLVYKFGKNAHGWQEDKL
Conditions: protein: recombinant; tags: N-terminal GST; dsDNA, one strand shown. An outline of the steps:
as §1

The target of the next assay is T12, ETV3 (Homo sapiens, UniProt P41162-2 1-143).
T12 sequence: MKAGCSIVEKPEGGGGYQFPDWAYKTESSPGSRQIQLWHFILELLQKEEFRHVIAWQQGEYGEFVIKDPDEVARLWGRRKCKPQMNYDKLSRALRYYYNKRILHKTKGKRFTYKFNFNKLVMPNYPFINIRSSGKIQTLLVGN
Conditions: protein: recombinant; tags: N-terminal GST; dsDNA, one strand shown. The method, boiled down: as §1

In the next assay the target is ETV6 (Homo sapiens, UniProt P41212 1-452). The conditions noted are these: protein: recombinant; tags: N-terminal GST; dsDNA, one strand shown. The method, boiled down: as §1
Chain of ETV6 (P41212 whole entry): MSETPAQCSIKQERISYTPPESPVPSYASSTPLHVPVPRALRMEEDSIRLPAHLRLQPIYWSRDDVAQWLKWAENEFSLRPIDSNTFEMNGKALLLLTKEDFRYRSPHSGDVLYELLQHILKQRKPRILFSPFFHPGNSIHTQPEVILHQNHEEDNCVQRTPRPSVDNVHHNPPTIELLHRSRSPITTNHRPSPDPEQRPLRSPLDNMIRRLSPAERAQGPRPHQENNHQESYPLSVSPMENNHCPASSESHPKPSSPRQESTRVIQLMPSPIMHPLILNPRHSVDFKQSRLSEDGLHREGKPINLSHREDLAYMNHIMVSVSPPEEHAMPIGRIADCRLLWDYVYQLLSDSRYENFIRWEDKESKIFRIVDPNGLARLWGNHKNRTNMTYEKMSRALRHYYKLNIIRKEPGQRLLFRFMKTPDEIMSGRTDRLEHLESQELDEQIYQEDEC

Chain of ETV5 (P41161 whole entry): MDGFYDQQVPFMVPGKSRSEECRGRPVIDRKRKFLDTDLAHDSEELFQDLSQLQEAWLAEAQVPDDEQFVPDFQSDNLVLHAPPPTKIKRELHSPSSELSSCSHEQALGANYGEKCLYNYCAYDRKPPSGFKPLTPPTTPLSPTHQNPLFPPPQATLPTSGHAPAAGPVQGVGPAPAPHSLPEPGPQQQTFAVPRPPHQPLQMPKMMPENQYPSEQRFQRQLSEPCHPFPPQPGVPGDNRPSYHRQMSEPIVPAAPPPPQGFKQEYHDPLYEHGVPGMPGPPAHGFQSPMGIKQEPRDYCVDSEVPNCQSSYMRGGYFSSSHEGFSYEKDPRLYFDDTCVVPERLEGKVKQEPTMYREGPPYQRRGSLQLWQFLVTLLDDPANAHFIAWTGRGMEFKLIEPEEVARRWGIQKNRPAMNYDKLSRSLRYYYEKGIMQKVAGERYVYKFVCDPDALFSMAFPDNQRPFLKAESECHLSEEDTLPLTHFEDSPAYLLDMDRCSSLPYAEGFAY
Chain of ELF4 (Q99607 whole entry): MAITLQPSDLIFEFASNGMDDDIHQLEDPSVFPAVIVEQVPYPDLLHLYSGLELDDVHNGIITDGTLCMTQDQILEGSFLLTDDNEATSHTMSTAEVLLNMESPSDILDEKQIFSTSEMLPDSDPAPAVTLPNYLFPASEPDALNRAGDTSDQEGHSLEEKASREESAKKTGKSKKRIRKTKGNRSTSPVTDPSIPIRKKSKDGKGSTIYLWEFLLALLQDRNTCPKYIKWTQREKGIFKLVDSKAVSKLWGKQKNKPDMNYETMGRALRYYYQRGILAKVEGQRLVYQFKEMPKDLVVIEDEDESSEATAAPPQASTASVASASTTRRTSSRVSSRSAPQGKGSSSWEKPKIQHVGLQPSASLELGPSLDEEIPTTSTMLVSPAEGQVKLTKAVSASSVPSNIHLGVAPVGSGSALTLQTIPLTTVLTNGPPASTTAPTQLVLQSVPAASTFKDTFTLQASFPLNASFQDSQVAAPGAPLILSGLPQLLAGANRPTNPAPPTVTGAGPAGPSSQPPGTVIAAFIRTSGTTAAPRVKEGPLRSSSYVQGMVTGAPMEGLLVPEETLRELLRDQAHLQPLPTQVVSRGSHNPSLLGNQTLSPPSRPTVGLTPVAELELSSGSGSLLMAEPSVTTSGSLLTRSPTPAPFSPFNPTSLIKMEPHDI

For the sequence TCGCTC, the binding signal was 1.23 fold enrichment (6-mer frequency, TF over GST control) in the assay with FEV; 1.24 fold enrichment (6-mer frequency, TF over GST control) in the assay with ETV5; 1.25 fold enrichment (6-mer frequency, TF over GST control) with HSF1; 1.24 fold enrichment (6-mer frequency, TF over GST control) in the assay with SPIC; 1.31 fold enrichment (6-mer frequency, TF over GST control) with ELF4; 1.29 fold enrichment (6-mer frequency, TF over GST control) with ELK4. For the same sequence, the binding signal was 1.22 fold enrichment (6-mer frequency, TF over GST control) with ETV2; 1.4 fold enrichment (6-mer frequency, TF over GST control) with ELF3; 1.12 fold enrichment (6-mer frequency, TF over GST control) with CRX; 1.38 fold enrichment (6-mer frequency, TF over GST control) in the assay with ETV1; 1.35 fold enrichment (6-mer frequency, TF over GST control) with ERF; 1.37 fold enrichment (6-mer frequency, TF over GST control) in the assay with ETV3L. Further, the binding signal with ETS2 is 1.32 fold enrichment (6-mer frequency, TF over GST control); in the assay with SPDEF, 1.19 fold enrichment (6-mer frequency, TF over GST control); with ETV7, 1.02 fold enrichment (6-mer frequency, TF over GST control); with ELF5 it was 1.25 fold enrichment (6-mer frequency, TF over GST control); in the assay with ETV3, 1.11 fold enrichment (6-mer frequency, TF over GST control); in the assay with ETV6, 1.28 fold enrichment (6-mer frequency, TF over GST control).
